Source: PubChem BioAssay AID488841 (Sanford-Burnham Center for Chemical Genomics, 2010)
In all, about 1,400 compounds went through this assay and about 380 (27%) were called active.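 Rule for the calls: active = mean inhibition above 50% across duplicate retests at 10 µM; inactive = the rest.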 The list shows a part of the results.

Assay: inhibition of NALP1/ASC/caspase-1 reporter signal in yeast, confirmation, NALP1 inhibitor project, S. cerevisiae, luminescence, single concentration (AID 488841);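 note: plate controls were DMSO in galactose medium for no effect and cells in plain SD medium for full effect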
Conditions: S. cerevisiae NALP1/ASC/Caspase-1 reporter, beta-gal luminescence; at 10 µM; hits give high values

| SMILES | inhibition |
| --- | --- |
| C=CCCCCc1nc2ccccc2c(=O)n1N | 33% (inactive) |
| CC(C)CN=C(NS(=O)(=O)c1ccccc1)C(Cl)(Cl)Cl | 43.6% (inactive) |
| COc1ccccc1NC(=O)c1ccc(C)s1 | 38.7% (inactive) |
| COc1ccccc1N1CCN(CCCCCCOc2ccc(F)cc2)CC1 | 63.4% (active) |
| CN(C)c1ccc(NC(=O)COC(=O)c2cc(Cl)ccc2[N+](=O)[O-])cc1 | 62.9% (active) |
| CS(=O)(=O)N(Cc1ccccc1)c1ccc(C(=O)Nc2ccc3c(c2)OCO3)cc1 | 33.1% (inactive) |
| Cc1ccc(C)c(NC(=O)CSc2nnc(-c3ccccc3)o2)c1 | 32.8% (inactive) |
| CCOC(=O)c1cc([N+](=O)[O-])c([N+](=O)[O-])cc1NC(C)=O | 24.9% (inactive) |
| CCOC(=O)n1c(=O)n(Cc2ccccc2)c2ccccc21 | 25.8% (inactive) |
| OCCn1c(-c2ccc(F)cc2)csc1=Nc1ccccc1 | 27.4% (inactive) |
| O=C(CCl)Nc1nc(-c2ccco2)c(-c2ccco2)s1 | 32.2% (inactive) |
| O=C(CSc1nnnn1C1CCCCC1)N1c2ccccc2Sc2ccccc21 | 35.8% (inactive) |
| Cc1[nH]n(-c2ccccc2)c(=O)c1C(C[N+](=O)[O-])c1ccc(Br)cc1 (stereo not drawn) | 66.2% (active) |
| CCn1nccc1C(=O)Nc1ccc(Cl)cn1 | 35.4% (inactive) |
| CCC(C(=O)NCc1ccco1)N(C(=O)CNS(=O)(=O)c1ccccc1)c1ccc(OC)cc1 (stereo not drawn) | 23.4% (inactive) |
| CCCc1[nH]n(-c2nc3ccccc3s2)c(=O)c1C=NCC(C)C | 54.1% (active) |
| CCC(C)(C)NCC(=O)Nc1ccc(OC(F)(F)F)cc1 | 36.4% (inactive) |
| CCOc1nc(-c2ccccc2Cl)ccc1C#N | 42.2% (inactive) |
| Oc1c(Cl)cc(Cl)c(Cl)c1Cc1c(O)c(Cl)cc(Cl)c1Cl | 99.9% (active) |
| O=C(Nc1ccc2nc3n(c(=O)c2c1)CCCC3)c1cc([N+](=O)[O-])ccc1F | 64.8% (active) |
| O=C(NC1CCCC1)C(c1ccccn1)N(C(=O)c1csnn1)C1CC1 (stereo not drawn) | 18.6% (inactive) |
| O=C(Nc1cc(Cl)ccc1-n1cncn1)c1ccc([N+](=O)[O-])s1 | 90.7% (active) |
| CNc1ccccc(-c2ccc3ccccc3n2)c1=O | 24.8% (inactive) |
| CC(C)Oc1ccc2c(=O)c(-c3ccccc3)coc2c1 | 66.2% (active) |
| CCOC(=O)CSc1nnc(-c2ccccc2)c(=O)[nH]1 | 33.8% (inactive) |
| O=C(c1ccc(Cl)c([N+](=O)[O-])c1)N(c1ccccn1)c1ccccn1 | 24.1% (inactive) |

| SMILES | inhibition |
| --- | --- |
| COc1ccc(-c2cn3cccnc3n2)cc1Br | 78.5% (active) |
| CCOc1ccccc1C(=O)Nc1cnn(Cc2ccc(F)cc2)c1 | 57.7% (active) |
| C/C(=N/NC(=O)c1nnn(-c2nonc2N)c1COc1ccccc1)c1ccc(O)cc1 | 22.6% (inactive) |
| O=C(Nc1ccon1)c1cc2ccccc2oc1=O | 31.5% (inactive) |
| CCCCN(CC)S(=O)(=O)c1ccccc1 | -8.3% (inactive) |
| O=C(c1ccccc1-c1ccccc1)N1CCN(c2ccccn2)CC1 | 29.1% (inactive) |
| COc1cc(NC(C)CCCN)c2ncccc2c1Oc1ccccc1 (stereo not drawn) | 25.8% (inactive) |
| Cc1ccc2cc(CN(Cc3ccco3)C(=O)NC3CCCCC3)c(=O)[nH]c2c1C | 18.7% (inactive) |
| Cc1ccc(C(=O)c2c(NC(=O)c3ccncc3)sc3c2CCCC3)cc1 | 51% (active) |
| O=C(N/N=C/c1cccc(F)c1)c1c(O)c2ccccc2[nH]c1=O | 31.5% (inactive) |
| CCCCNc1nc2ccccc2[nH]1 | 20.4% (inactive) |
| Cc1c(C(=O)N2CCOCC2)[nH]c2ccc(OCc3ccccc3)cc12 | 29.4% (inactive) |
| CCCCSc1nnc(CCNC(=O)OC(C)(C)C)o1 | 42.2% (inactive) |
| CCCCC(C(=O)NC1CCCC1)N(Cc1ccco1)C(=O)Cn1nnc(-c2ccc(F)cc2)n1 (stereo not drawn) | 27.3% (inactive) |
| Cc1ccc(C(=O)/C=C/c2ccc3c(c2)OCO3)o1 | 23.9% (inactive) |
| CCCCC(=O)Nc1ccc(C(=O)NNC(=S)NC(=O)c2ccco2)cc1 | 42.2% (inactive) |
| Cc1cccc2sc(N(CCCN(C)C)C(=O)CCS(=O)(=O)c3ccccc3)nc12 | 69.6% (active) |
| O=C(O)C1(c2ccccc2)CCN(S(=O)(=O)c2ccc(Br)cc2)CC1 | 32.4% (inactive) |
| Cc1ccc(C(C)C)cc1OCCN1CCCC1 | 40.4% (inactive) |
| COc1ccc(NCc2ccc([N+](=O)[O-])s2)cc1 | 14.8% (inactive) |
| CN1c2ccccc2-c2nc3ccccc3n2C1c1cccs1 (stereo not drawn) | 26.3% (inactive) |
| CCn1c(SCC(=O)Nc2ccc3c(c2)OCO3)nnc1-c1cnccn1 | 36.9% (inactive) |
| CCCOc1ccc(C(=O)c2nc3c(n2O)CCCCC3)cc1 | 22.7% (inactive) |
| COc1ccc(CNc2nc(C)c([N+](=O)[O-])c(C)c2C#N)cc1 | 29.2% (inactive) |
| C=CCNCCOc1ccc(C(C)(C)c2ccccc2)cc1 | 60.4% (active) |
| CC1=C(C)/C(=N\OS(=O)(=O)c2ccc(C)cc2)C=CC1=O | 79.5% (active) |

| SMILES | inhibition |
| --- | --- |
| O=C1c2ccccc2C(=O)c2c1ncn2-c1ccccc1 | 24.1% (inactive) |
| COC(=O)c1cccc(NC(=O)/C=C/c2ccc3c(c2)OCO3)c1 | 60.6% (active) |
| Cc1cc(C)cc(NS(=O)(=O)c2ccc(NC(=O)C3CCCCC3C(=O)O)cc2)c1 (stereo not drawn) | 35.4% (inactive) |
| CCCc1cc(C(=O)Nc2cccc(Cl)c2)no1 | 67.2% (active) |
| CCN1CCN(c2cc(C(C)C)nc3c(-c4ccccc4)c(C)nn23)CC1 | 40.4% (inactive) |
| CCOC(=O)C1CCCCN1Cc1cccc(F)c1 (stereo not drawn) | 19.9% (inactive) |
| O=C(Cc1cccs1)Nc1nc(-c2ccc(F)cc2F)cs1 | 71.6% (active) |
| COc1ccc(/C=C/C(=O)Nc2ccc3c(c2)CCC3)cc1OC | 79.2% (active) |
| CCC(C)NC(=O)c1cc2cc3ccc(OC)cc3nc2s1 (stereo not drawn) | 54.9% (active) |
| Cc1cccc(C(=O)NCc2ccc(S(N)(=O)=O)cc2)c1[N+](=O)[O-] | 36.4% (inactive) |
| Cc1sc(N)nc1-c1ccc(Oc2ccccc2)cc1 | 61.1% (active) |
| Cc1cc(=O)oc2cc(OCC(=O)N3CCN(C(=O)c4ccco4)CC3)ccc12 | 21.1% (inactive) |
| COc1cccc(CN2CCC(C(=O)N3CCN(c4ccccc4F)CC3)CC2)c1OC | 37.2% (inactive) |
| O=C1c2ccccc2C(Nc2ccc(Cl)cn2)N1Cc1ccccc1 (stereo not drawn) | 55.5% (active) |
| CC(C)C(=O)Nc1ccc(Nc2ccccc2)cc1 | 58.4% (active) |
| NCCS | 55.1% (active) |
| CN(C)CCCN(C(=O)CCOc1ccccc1)c1nc2c(F)cccc2s1 | 64.8% (active) |
| O=C(c1ccc(Br)s1)N1CCN(C/C=C/c2ccccc2)CC1 | 50.6% (active) |
| COc1cc(C2Nc3ccccc3C(=O)N2c2ccccc2)ccc1O (stereo not drawn) | 27.3% (inactive) |
| NC(=O)/C=C\C(=O)Nc1cccc(C(F)(F)F)c1 | 71.8% (active) |
| O=C(Nc1ccc2nc3ccccc3nc2c1)c1ccccc1 | 70.2% (active) |
| COc1ccc(S(=O)(=O)N2CCOC2CNC(=O)C(=O)NCCCN2CCOCC2)cc1C (stereo not drawn) | 36.4% (inactive) |
| CC1CCN(c2nc(CN3CCCCC3)nc3scc(-c4ccccc4)c23)CC1 | 65.5% (active) |
| CC(/C=N/NC(=O)CSc1ccccn1)=C\c1ccc(C(C)C)cc1 | 26.2% (inactive) |
| COC(=O)Cn1nc(-c2ccccc2)c2ccccc21 | 99.7% (active) |
| CCOC(=O)C1C(=O)Oc2ccc3ccccc3c2C1C1CCOC1=O (stereo not drawn) | 19.4% (inactive) |

| SMILES | inhibition |
| --- | --- |
| COc1ccc(-c2csc(N3C(=O)C4C5c6ccccc6C(c6ccccc65)[C@@H]4C3=O)n2)cc1 (stereo partly drawn) | 45.8% (inactive) |
| O=C(c1cccc(F)c1)N1CCN(c2cc(N3CCCCC3)c(F)cc2[N+](=O)[O-])CC1 | 46.2% (inactive) |
| N#C/C(=C\c1ccc([N+](=O)[O-])o1)c1nc2ccccc2[nH]1 | 24.8% (inactive) |
| O=C(COc1cccc2ccccc12)N1CCN(c2ccccc2)CC1 | 48.1% (inactive) |
| CCOC(=O)C(=O)NNc1ccc(Cl)cc1 | 40.9% (inactive) |
| Cc1cccc(N2Cc3ccccc3C2=NC(=O)c2ccc(Cl)nc2)c1 | 26.5% (inactive) |
| O=C(CCC1CCCCC1)N1CCN(Cc2ccc3c(c2)OCO3)CC1 | 59.6% (active) |
| COc1ccc(N2CCN(CCNC(=O)Nc3ccc(Cl)cc3)CC2)cc1 | 22.3% (inactive) |
| CCOc1cc(CNCc2ccncc2)cc(Br)c1OCc1ccc(F)cc1 | 69.7% (active) |
| Cc1ccc(OCc2nc(-c3ccc(Cl)cc3)n[nH]2)cc1 | 66.9% (active) |
| O=C(O)CC(Cn1cnnn1)c1ccccc1 (stereo not drawn) | 25.9% (inactive) |
| O=C(CCNc1n[nH]c(=O)[nH]c1=O)N/N=C/c1ccc(C(F)(F)F)cc1 | 26.9% (inactive) |
| COc1ccc(C(C)C)cc1S(=O)(=O)n1cnc(C)c1 | 18.5% (inactive) |
| CC(C)Sc1nnc([C@H](Cc2ccccc2)NC(=O)OC(C)(C)C)o1 | 30.7% (inactive) |
| Cc1cc(Cl)c(OCCOCCN2CCC(C)CC2)c(Br)c1 | 44.9% (inactive) |
| O=C(COc1ccc(CO)cc1Cl)Nc1ccc(F)cc1 | 25.6% (inactive) |
| O=C(CSCc1ccc(F)cc1)NCc1ccco1 | 35.4% (inactive) |
| Cc1nc(-c2ccccc2)sc1C(=O)CSc1ccccc1 | 42% (inactive) |
| COc1ccc2cc(C(C)c3nc4ccccc4c(=O)n3N)ccc2c1 (stereo not drawn) | 53.1% (active) |
| Oc1ccc2ccccc2c1CN1CCN(c2ccccc2)CC1 | 33.5% (inactive) |
| COc1cccc(C(=O)N2CCCC(c3nc(-c4cccs4)no3)C2)c1 (stereo not drawn) | 29.9% (inactive) |
| CC1CCN(c2ccccc2NC(=O)c2ccc(N3CCOCC3)c([N+](=O)[O-])c2)CC1 | 1.35% (inactive) |
| COc1cccc(NC2=C(Cl)C(=O)OC2OC(=O)c2ccco2)c1 (stereo not drawn) | 29.2% (inactive) |
| CC1(C)CC(=O)c2c(-c3cccs3)n[nH]c2C1 | 38.8% (inactive) |
| Cc1c(Cl)c([N+](=O)[O-])nn1Cc1ccc(C(=O)N/N=C\c2ccccn2)o1 | 28.8% (inactive) |
